Whole data set: some 33,000 sequences, median “E-score (-0.5 to 0.5)” near -0.011, cut for the highest 2% near 0.28. For the sample, the highest values were picked, then their nearest neighbours and some sequences at random.
These sequences were tested against T1, Gcr1 (UniProt P07261) (assay: PBM E-score (8-mer binding enrichment) (E-score (-0.5 to 0.5)); higher = stronger / more preferred TF binding). Conditions: protein concentration: 100 nM; construct: GST-full length.
T1 sequence: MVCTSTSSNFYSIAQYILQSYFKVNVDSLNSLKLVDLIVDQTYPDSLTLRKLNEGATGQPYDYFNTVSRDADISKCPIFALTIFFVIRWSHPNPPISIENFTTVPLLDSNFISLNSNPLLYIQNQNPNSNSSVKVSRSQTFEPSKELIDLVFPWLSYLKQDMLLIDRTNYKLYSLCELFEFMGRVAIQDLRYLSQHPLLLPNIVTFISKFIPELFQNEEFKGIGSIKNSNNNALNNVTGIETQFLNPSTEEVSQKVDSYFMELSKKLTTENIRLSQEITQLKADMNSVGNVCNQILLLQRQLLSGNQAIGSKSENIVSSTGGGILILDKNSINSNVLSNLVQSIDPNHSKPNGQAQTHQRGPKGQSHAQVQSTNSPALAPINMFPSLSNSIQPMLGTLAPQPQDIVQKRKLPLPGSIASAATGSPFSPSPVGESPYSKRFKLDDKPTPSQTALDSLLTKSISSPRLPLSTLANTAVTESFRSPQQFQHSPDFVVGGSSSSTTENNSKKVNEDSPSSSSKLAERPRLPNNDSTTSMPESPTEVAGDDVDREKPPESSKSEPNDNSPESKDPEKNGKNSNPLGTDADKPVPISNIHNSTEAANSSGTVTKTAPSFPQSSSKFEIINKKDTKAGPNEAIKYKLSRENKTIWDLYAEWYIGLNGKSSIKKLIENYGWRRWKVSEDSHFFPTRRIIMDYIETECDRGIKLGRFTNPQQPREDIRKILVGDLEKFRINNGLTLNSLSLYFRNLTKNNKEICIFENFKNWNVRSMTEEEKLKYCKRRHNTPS
Procedure: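 Universal 'all 10-mer' protein binding microarrays (Agilent AMADID 015681) probed with GST-tagged S. cerevisiae TFs (full-length or DBD) made by in vitro transcription/translation (PURExpress), about 100-200 nM. Bound TF was detected with fluorescent anti-GST. Each ungapped 8-mer (which stands for itself and its reverse complement) is scored by the PBM enrichment score (E-score), a modified Wilcoxon-Mann-Whitney statistic from -0.5 to +0.5, computed with the Universal PBM Analysis Suite. Scale: above 0.35 generally sequence-specific binding.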

Sequence	PBM E-score
AGTGTCCA	0.057
GTCAGAAA	0.0237
ACAGTCCT	-0.141
ACGGAAGT	-0.0172
CCGCTTCC	0.346
CCCAGAAG	0.233
CTATTTAA	0.309
AGCATAAT	-0.00272
AGAAAGGA	-0.143
CAGTGATA	0.0897
CACCCGGA	0.136
AAAAGTGG	0.381
ACGCGTCA	-0.171
ACCACTAC	0.129
ACGCCCTA	0.178
GTCACTAA	0.107
AGTGCGCG	-0.037
CTGGTTGA	-0.09
CGGCGTGC	-0.094
GGAGCCCA	0.349
CGGGCGTA	-0.097
GGCGCCGA	0.286

Sequence	PBM E-score
GATGCTGA	0.312
AGGCACCG	0.04
AGGGTTCA	-0.118
AAATTGGT	0.226
AGCTTCTA	0.297
ATTCTCGG	0.123
AGCACCCT	0.277
CCTCGAGC	-0.102
CGGGCAGC	0.309
ATAGACGA	0.248
GACGCATA	0.141
CAGCCCCG	-0.107
ACTACCAC	0.101
AGCGTCCA	0.437
ACTATAGA	0.0257
CCGTCCTA	-0.158
CGGACACC	0.0465
CCGTATAA	0.195
AGTGGACC	-0.0505
GGATGGCA	-0.167
CACTCCCG	-0.134
GCACGCCA	-0.0682

Sequence	PBM E-score
ACCGGATA	0.00906
ACTTCCCC	0.0219
AAAAAAGT	0.135
CGCCAATA	0.144
AACAGGAG	-0.0445
AAGGAACG	-0.0671
TGTTCAAA	-0.014
ACTGTATC	-0.275
CATCAACA	0.015
ACAGGATG	0.372
CGGACGCC	0.416
GATTAAAA	0.249
TCAAAACA	0.0365
GAGTTCCA	0.123
AAGCACCA	0.0436
AAACCTAA	0.0813
CCTATTGC	-0.0151
CGATTCCG	-0.0838
GGGCTACC	0.302
AGAAGCAC	0.126
AACTAGTT	0.0246
CACGGCCG	-0.152

Sequence	PBM E-score
CTCACACA	0.1
AAGAAGGT	0.122
ATTCCTAA	0.284
TATGAAGA	0.0942
GCGTCTCC	0.317
CCTAAAGG	0.0292
AAGATCCT	0.0935
CGCAGAGC	-0.291
GGTGAGGA	-0.0681
TAATGGCA	0.295
ATTACTGC	-0.0604
AGCAACCC	0.00142
AGCCCCCG	-0.0643
TACCCCGA	-0.036
AATAGAGA	-0.0168
TGCTTCCA	0.146
AGGGCTCC	0.143
AACCAGAG	0.0777
AACCTGCA	-0.0327
ATACGAAG	0.293
ACACCAGC	-0.126
TCGCCTAA	0.0844

— the supplement of paper PMC3334620
